The values that follow come from the supplement of paper PMC8728848.

Only a selection was taken, and the strongest signals are over-represented in it overall.

What all share (test): glycan array binding signal (z-score within array); higher = stronger binding
Conditions in all cases: glycan notation: IUPAC condensed, linker removed

In assay [1] the target is Fuc(a1-2)Gal(b1-3)GalNAc(b1-4)[Neu5Ac(a2-3)]Gal(b1-4)Glc. Put shortly:
(§1)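 The binding signal is a Z-score computed within each array and averaged over linkers. Arrays of the same protein sequence at different concentrations or buffers were also averaged together. Data originate from 3228 arrays in the Consortium for Functional Glycomics database, kept only where the protein sequence was available.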

In a further assay the target is Fuc(a1-2)Gal(b1-3)GlcNAc. Put shortly: as §1
Assay [2] concerns the target Fuc(a1-2)Gal(b1-3)GlcNAc(b1-2)Man(a1-3)[Fuc(a1-2)Gal(b1-3)GlcNAc(b1-2)Man(a1-6)]Man(b1-4)GlcNAc(b1-4)GlcNAc. A digest of the protocol: as §1
The target of assay [3] is Fuc(a1-2)Gal(b1-4)GlcNAc(b1-3)Gal(b1-4)GlcNAc. Put shortly:
as §1

Assay [4] has as its target Fuc(a1-2)Gal(b1-4)GlcNAc(b1-3)Gal(b1-4)GlcNAc(b1-2)Man(a1-3)[Fuc(a1-2)Gal(b1-4)GlcNAc(b1-3)Gal(b1-4)GlcNAc(b1-2)Man(a1-6)]Man(b1-4)GlcNAc(b1-4)GlcNAc. Put shortly: as §1
Assay [5] has as its target Fuc(a1-2)Gal(b1-4)[Fuc(a1-3)]GlcNAc(b1-3)GalNAc. Put shortly:
as §1

The target of assay [6] is Fuc(a1-2)Gal6S(b1-4)Glc6S. A digest of the protocol: as §1
Assay [7] deals with Fuc(a1-2)[Gal(a1-3)]Gal(b1-4)GlcNAc(b1-2)Man(a1-3)[Fuc(a1-2)[Gal(a1-3)]Gal(b1-4)GlcNAc(b1-2)Man(a1-6)]Man(b1-4)GlcNAc(b1-4)GlcNAc. Put shortly:
as §1

Assay [8] addresses Fuc(a1-2)[Gal(a1-4)]Gal(b1-4)GlcNAc. Put shortly:
as §1

Assay [9] deals with Gal(a1-3)Gal(b1-3)[Fuc(a1-4)]GlcNAc(b1-2)Man(a1-3)[Gal(a1-3)Gal(b1-3)[Fuc(a1-4)]GlcNAc(b1-2)Man(a1-6)]Man(b1-4)GlcNAc(b1-4)GlcNAc. A digest of the protocol:
as §1

The target in the next assay is Gal(a1-3)Gal(b1-4)Glc. A digest of the protocol: as §1
In assay [10] the target is Gal(a1-3)Gal(b1-4)[Fuc(a1-3)]GlcNAc. Put shortly: as §1
A further assay concerns the target Gal(a1-3)GalNAc. Put shortly:
as §1

Assay [11] concerns the target Gal(a1-4)Gal(b1-3)GlcNAc(b1-2)Man(a1-3)[Gal(a1-4)Gal(b1-3)GlcNAc(b1-2)Man(a1-6)]Man(b1-4)GlcNAc(b1-4)GlcNAc. Put shortly:
as §1

Assay [12] addresses Gal(a1-4)Gal(b1-4)GlcNAc(b1-2)Man(a1-3)[Gal(a1-4)Gal(b1-4)GlcNAc(b1-2)Man(a1-6)]Man(b1-4)GlcNAc(b1-4)GlcNAc. Put shortly: as §1
The target of assay [13] is Gal(a1-4)Gal(b1-4)GlcNAc(b1-3)Gal(b1-4)Glc. Put shortly: as §1
A further assay addresses Gal(b1-3)GlcNAc. A digest of the protocol: as §1
The target of assay [14] is Gal(b1-3)GlcNAc(b1-3)Gal(b1-4)GlcNAc(b1-3)Gal(b1-4)GlcNAc(b1-2)[Gal(b1-3)GlcNAc(b1-3)Gal(b1-4)GlcNAc(b1-3)Gal(b1-4)GlcNAc(b1-6)]Man(a1-6)[Gal(b1-3)GlcNAc(b1-3)Gal(b1-4)GlcNAc(b1-3)Gal(b1-4)GlcNAc(b1-2)Man(a1-3)]Man(b1-4)GlcNAc(b1-4)[Fuc(a1-6)]GlcNAc. Put shortly:
as §1

Assay [15] has as its target Gal(b1-3)GlcNAc(b1-3)GalNAc. Put shortly: as §1
Assay [16] has as its target Gal(b1-3)[Fuc(a1-4)]GlcNAc(b1-6)GalNAc. A digest of the protocol: as §1
In assay [17] the target is Gal(b1-4)GlcNAc(b1-3)Gal(b1-4)GlcNAc(b1-3)Gal(b1-4)GlcNAc(b1-2)[Gal(b1-4)GlcNAc(b1-3)Gal(b1-4)GlcNAc(b1-3)Gal(b1-4)GlcNAc(b1-6)]Man(a1-6)[Gal(b1-4)GlcNAc(b1-3)Gal(b1-4)GlcNAc(b1-3)Gal(b1-4)GlcNAc(b1-2)Man(a1-3)]Man(b1-4)GlcNAc(b1-4)[Fuc(a1-6)]GlcNAc. Put shortly: as §1
Assay [18] deals with Gal(b1-4)GlcNAc(b1-3)Gal(b1-4)GlcNAc(b1-3)Gal(b1-4)GlcNAc(b1-3)Gal(b1-4)GlcNAc(b1-2)[Gal(b1-4)GlcNAc(b1-3)Gal(b1-4)GlcNAc(b1-3)Gal(b1-4)GlcNAc(b1-3)Gal(b1-4)GlcNAc(b1-6)]Man(a1-6)[Gal(b1-4)GlcNAc(b1-3)Gal(b1-4)GlcNAc(b1-3)Gal(b1-4)GlcNAc(b1-3)Gal(b1-4)GlcNAc(b1-2)Man(a1-3)]Man(b1-4)GlcNAc(b1-4)[Fuc(a1-6)]GlcNAc. Put shortly: as §1
Assay [19] addresses Gal(b1-4)GlcNAc(b1-3)Gal(b1-4)GlcNAc(b1-3)Gal(b1-4)GlcNAc(b1-3)Gal(b1-4)GlcNAc(b1-3)Gal(b1-4)GlcNAc(b1-2)Man(a1-3)[Gal(b1-4)GlcNAc(b1-3)Gal(b1-4)GlcNAc(b1-3)Gal(b1-4)GlcNAc(b1-3)Gal(b1-4)GlcNAc(b1-3)Gal(b1-4)GlcNAc(b1-2)Man(a1-6)]Man(b1-4)GlcNAc(b1-4)[Fuc(a1-6)]GlcNAc. Put shortly: as §1

B1: PX9961U-pdi-543-24-543 (Parabacteroides distasonis) (protein)
chain: EEPVGEFLPGQVESEENIEGIVTGAYAVLDGYYASDAINSGCSNWQFGDVVSDDAYKGGGGTGDQNQIHLMEIFNANPTGIDFEARWAALYEGIKRCNQAIRLLNGSEVKNKEQRLAEMRFLRGHYYFNLKIIYNQIPWIDETLVDPNEYNKKSNIEFSSDQLWEKILEEFSAAYKVLPESQADYGRPTKMAARAYMAKVYLYQSKWKECLEACDEVIQSGKYELFPDFRNVFLPENDNCSEIIFAIQLSINDGSPNNENGSYGDRLLPPGGPYPVYGFLRPTQNLVNAYKTDVKGLPYNDGKDVSENDYVDVRLDHTLARPNIPFMDVQLYDWTPREASVYGPYSPKKRLVSLNSTYYSPIWPYVNALNFYVIRYADLLLWRAEAAIETGDLETGRKYINMIRERAKNTQHVKTMDQSQDAANYKVGVYDEPFKSKNEAVQALRMERRLEMAHEGIRFFDLVRWGVADEVINAYIAKEKVFRSHLQNAHFVKGKHEYFPIPQSMIDICGTEVMKQNPGY
On to B1, for which the “glycan array binding signal (z-score)” value in assay [1] is -0.337; with Fuc(a1-2)Gal(b1-3)GlcNAc, -0.324; in assay [2] it was 7.29; in assay [3], -0.463; in assay [4] it was -0.241; in assay [5], 3.47. Also, the “glycan array binding signal (z-score)” value was -0.226 in [6]; 8.53 in assay [7]; -0.379 in [8]; 4.38 in assay [9]; -0.175 with Gal(a1-3)Gal(b1-4)Glc; 0.287 in assay [10]. Further, the “glycan array binding signal (z-score)” value is -0.348 with Gal(a1-3)GalNAc; -0.428 in assay [11]; 2.13 in assay [12]; -0.389 in [13]; -0.43 with Gal(b1-3)GlcNAc; 4.42 in assay [14]. The “glycan array binding signal (z-score)” value is -0.385 in assay [15]; 3.44 in [16]; 6.31 in assay [17]; 3.38 in [18]; 7.11 in [19].
